Data on 14 compounds can be found in PubChem BioAssay (Tox21).

Each structure is given as a SMILES string. A number with no mark means an inactive call. Inconclusive results are not listed. Calls of active or inactive are those of the source. Unless noted, calls come from the whole dose curve.

Test [1] in a line: Nuclear factor erythroid 2-related factor 2/antioxidant responsive element (Nrf2/ARE) small molecule agonists: qHTS cell viability counter screen in human keratinocytes (AID 1919968; active = well fitted curve in the direction sought with a large enough effect in the repeat runs; an effect the other way counts as inactive or inconclusive; note: nearly all actives have a fitted effect of over 55% in size). Summed up:
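After a 5 h attachment period, ARE-reporter keratinocytes were dosed with compounds in DMSO and then cultured 23 h at 37 C. Cell viability came from CellTiter-Fluor signal read after a further 1 h.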

A short description of test [2]: Nuclear factor erythroid 2-related factor 2/antioxidant responsive element (Nrf2/ARE) small molecule agonists: luciferase reporter gene qHTS assay in human keratinocytes (AID 1919969). Note: nearly all actives have a fitted effect of over 35% in size.
Test [3] deals with Gonadotropin-releasing hormone receptor (Homo sapiens) (UniProt P30968). In words: Human gonadotropin-releasing hormone receptor (GnRHR) small molecule agonists, calcium flux assay in GnRHR-HEK293 cells (AID 1920063). Note: nearly all actives have a fitted effect of over 35% in size. The procedure, abridged: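 We seeded human GnRHR-expressing HEK293 cells for 18 hours, loaded them with calcium dye for an hour at 37 C, added test compounds, and recorded fluorescence intensity kinetically for three minutes.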
Chain of Gonadotropin-releasing hormone receptor (Homo sapiens) (P30968 whole entry, looked up): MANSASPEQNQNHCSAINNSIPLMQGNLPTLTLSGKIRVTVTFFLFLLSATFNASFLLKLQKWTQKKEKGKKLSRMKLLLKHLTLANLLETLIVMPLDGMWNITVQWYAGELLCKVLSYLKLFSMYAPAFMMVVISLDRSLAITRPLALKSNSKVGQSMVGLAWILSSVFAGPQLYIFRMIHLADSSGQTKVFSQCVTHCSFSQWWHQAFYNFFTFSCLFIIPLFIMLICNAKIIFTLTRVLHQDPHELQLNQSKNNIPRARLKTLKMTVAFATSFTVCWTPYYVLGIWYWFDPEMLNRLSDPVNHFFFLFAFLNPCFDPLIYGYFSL

Test [4] concerns the target KiSS-1 receptor (Homo sapiens) (UniProt Q969F8). Description: Human kisspeptin (KISS1R) small molecule agonists, calcium flux assay in KISS1R-HEK293 cells (AID 1920064; active = well fitted curve in the direction sought with a large enough effect in the repeat runs; an effect the other way counts as inactive or inconclusive). Summed up:
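Kinetic calcium assay, 1 s sampling over 3 min at Ex/Em 480/540, in HEK293 cells engineered with human KISS1R; compounds delivered in DMSO after 1 h dye loading.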

Test [5] is described as follows: G protein-coupled receptor (GPCR) small molecule agonists, calcium flux assay: HEK293 wild type cell line counter screen (AID 1920065). Summed up:
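Calcium-sensitive dye, loaded 1 h at 37 C into cells cultured 18 h, reports compound-evoked calcium release as fluorescence (Ex/Em 480/540), measured over 3 min. Agonist mode; 15-point titrations, triplicate.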

Test [6] is described as follows: p53 small molecule agonists, cell-based qHTS assay with human liver microsomes: qHTS cell viability counter screen (AID 1963579). Note: nearly all actives have a fitted effect of over 45% in size. Summed up: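 Viability of p53RE-bla cells is measured as CellTiter-Glo luminescence following a 16 h, 37 C incubation with compound, liver microsomes from human donors and NADPH.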
Test [7] can be described thus: p53 small molecule agonists, cell-based qHTS assay with rat liver microsomes: qHTS cell viability counter screen (AID 1963580). Note: nearly all actives have a fitted effect of over 45% in size. Summed up: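 p53RE-bla HCT-116 cells were exposed 16 h at 37 C to compounds with rat liver microsomes (0.5 mg/mL) and NADPH (0.5 mg/mL). Viability was measured in the same wells as ATP content by CellTiter-Glo luminescence.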
The nature of test [8]: p53 small molecule agonists, cell-based qHTS assay: qHTS cell viability counter screen (AID 1963581). Note: nearly all actives have a fitted effect of over 45% in size. Summed up:
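Following 5 h attachment, HCT-116 p53RE-bla cells took up compound for 16 h at 37 C; the reporter was read with B/G FRET substrate (2 h RT), and viability then via CellTiter-Glo ATP luminescence.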

For test [9], the target named is 5-hydroxytryptamine receptor 2A (Homo sapiens) (UniProt P28223). Description: 5-hydroxytryptamine receptor 2A (HTR2A) small molecule antagonists, cell-based qHTS assay (AID 1963586). Note: nearly all actives have a fitted effect of over 45% in size. Summed up:
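Antagonist-mode intracellular calcium assay: DOI (4 nM) added after 5 min compound pre-incubation at room temperature to dye-loaded HTR2A-CHO cells. Fluorescence followed for 3 min, sampled every second.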

The target is the same in test [10]. In words: 5-hydroxytryptamine receptor 2A (HTR2A) small molecule agonists, cell-based qHTS assay (AID 1963587). Note: nearly all actives have a fitted effect of over 30% in size. The procedure, abridged: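 CHO cells stably expressing human HTR2A, plated 18 h, loaded with calcium dye 1 h at 37 C. Agonist mode: compounds added and intracellular calcium fluorescence recorded kinetically for 2 min at 1 sec intervals.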
Test [11] addresses Muscarinic acetylcholine receptor M1 (Homo sapiens) (UniProt P11229). In words: Cholinergic receptor muscarinic 1 (CHRM1) small molecule antagonists, cell-based qHTS assay (AID 1963588). Note: nearly all actives have a fitted effect of over 40% in size. Note: potency is the fitted concentration of half-maximal effect. Summed up: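 CHRM1-CHO calcium-flux assay, antagonist mode. Cells were seeded 18 h, dye-loaded 1 h at 37 C and given compound for 5 min at RT, then acetylcholine was added at 50nM. FDSS fluorescence was read 3 min; 15 concentrations, three runs.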

For test [12] the target is unchanged. In words: Cholinergic receptor muscarinic 1 (CHRM1) small molecule agonists, cell-based qHTS assay (AID 1963589). Note: nearly all actives have a fitted effect of over 35% in size. Note: potency is the fitted concentration of half-maximal effect. The procedure, abridged:
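Measures agonist-induced intracellular calcium rise. Stable human CHRM1 CHO line, 1 h dye load at 37 C, compounds from DMSO, kinetic fluorescence read.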

Test [13] is described as follows: cAMP Responsive Elements (CRE) small molecule agonists, cell-based qHTS assay (AID 1963590). Summed up: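 A CRE-responsive beta-lactamase reporter in HEK 293T cells was used. Treatment ran 3 h at 37 C; detection used LiveBLAzer B/G FRET substrate for 2 h at room temperature.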
Test [14] is described as follows: cAMP Responsive Elements (CRE) small molecule antagonists, cell-based qHTS assay (AID 1963591; active = well fitted inhibition curve with a large enough effect in the signal ratio in the repeat runs, not every such curve was filed as active; the % refers to the signal ratio). The procedure, abridged:
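HEK293T cells carrying a CRE-driven beta-lactamase reporter receive compound and NKH477 (0.25 uM final) for 3 h. Fluorescence from LiveBLAzer B/G FRET substrate is read after 2 h at room temperature.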

The target of test [15] is D(2) dopamine receptor (Homo sapiens) (UniProt P14416). Description: Dopamine D2 receptor (DRD2) small molecule agonists, cell-based qHTS assay (AID 1963594). Note: nearly all actives have a fitted effect of over 35% in size. Summed up:
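HEK293 cells stably expressing human DRD2, pre-treated with PDE inhibitor Ro20-1724 (0.1 mM final) and compound 10 min at room temperature, then stimulated with NKH477 (200nM […]) for 30 min. cAMP read by HTRF (665/620 nm).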

For test [16] the target is unchanged. Description: Dopamine D2 receptor (DRD2) small molecule antagonists, cell-based qHTS assay (AID 1963595; active = well fitted inhibition curve with a large enough effect in the signal ratio in the repeat runs, with a control signal flat; the % refers to the signal ratio; note: potency is the fitted concentration of half-maximal effect). Summed up: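 DRD2-HEK293; 0.1 mM Ro20-1724; cpd 10 min RT; NKH477 200 nM + quinpirole 12 nM, 30 min RT; HTRF cAMP (cAMP-d2/anti-cAMP cryptate), 665/620 nm ratio after 1 h.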
The target of test [17] is Beta-2 adrenergic receptor (Homo sapiens) (UniProt P07550). In words: Adrenergic beta2 receptor (ADRB2) small molecule antagonists, cell-based qHTS assay (AID 1963592). Note: nearly all actives have a fitted effect of over 50% in size. Note: potency is the fitted concentration of half-maximal effect. The procedure, abridged:
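Cells (CHO, stable ADRB2 overexpression) incubated 18-20hr at 37C; compounds added from DMSO; agonist mix (1nM isoproterenol, 100uM IBMX, 25uM Ro-20-1724) added; 0.5hr RT; d2-cAMP and anti-cAMP-cryptate added; 1hr RT; 665/615 nm read.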

Test [18] shares this target. Description: Adrenergic beta2 receptor (ADRB2) small molecule agonists, cell-based qHTS assay (AID 1963593).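 Note: CHO cells stably overexpressing human ADRB2.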 Summed up:
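CHO cells stably over-expressing ADRB2 were plated overnight at 37C, then dosed with compounds plus a stimulation mix containing 100uM IBMX and 25uM Ro-20-1724 for 0.5hr at room temperature. cAMP was measured by HTRF competition, 1hr.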

Chain of Beta-2 adrenergic receptor (Homo sapiens) (P07550 whole entry, looked up): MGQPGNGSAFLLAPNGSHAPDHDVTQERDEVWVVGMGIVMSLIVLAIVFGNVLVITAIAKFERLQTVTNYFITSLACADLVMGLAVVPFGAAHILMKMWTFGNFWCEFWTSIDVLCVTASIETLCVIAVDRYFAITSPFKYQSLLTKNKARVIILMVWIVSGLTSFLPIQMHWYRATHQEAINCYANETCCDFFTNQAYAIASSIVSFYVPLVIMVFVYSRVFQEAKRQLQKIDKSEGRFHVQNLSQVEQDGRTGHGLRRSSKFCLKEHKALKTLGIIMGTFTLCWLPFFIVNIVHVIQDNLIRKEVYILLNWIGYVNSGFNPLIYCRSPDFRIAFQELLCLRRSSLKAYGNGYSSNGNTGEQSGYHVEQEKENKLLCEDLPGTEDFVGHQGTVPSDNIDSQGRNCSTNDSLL
Chain of Muscarinic acetylcholine receptor M1 (Homo sapiens) (P11229 whole entry, looked up): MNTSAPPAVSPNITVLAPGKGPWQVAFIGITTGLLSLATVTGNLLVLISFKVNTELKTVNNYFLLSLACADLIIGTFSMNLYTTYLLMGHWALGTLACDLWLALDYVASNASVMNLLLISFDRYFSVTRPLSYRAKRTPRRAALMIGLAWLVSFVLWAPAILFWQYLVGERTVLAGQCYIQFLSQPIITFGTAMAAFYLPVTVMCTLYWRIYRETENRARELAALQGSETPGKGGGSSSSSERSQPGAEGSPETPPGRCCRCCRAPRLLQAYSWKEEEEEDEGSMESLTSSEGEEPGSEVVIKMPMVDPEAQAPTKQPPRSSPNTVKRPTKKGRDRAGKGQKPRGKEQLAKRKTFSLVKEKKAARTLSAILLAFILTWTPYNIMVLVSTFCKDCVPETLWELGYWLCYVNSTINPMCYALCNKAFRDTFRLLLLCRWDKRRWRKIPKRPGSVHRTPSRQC
Chain of D(2) dopamine receptor (Homo sapiens) (P14416 whole entry, looked up): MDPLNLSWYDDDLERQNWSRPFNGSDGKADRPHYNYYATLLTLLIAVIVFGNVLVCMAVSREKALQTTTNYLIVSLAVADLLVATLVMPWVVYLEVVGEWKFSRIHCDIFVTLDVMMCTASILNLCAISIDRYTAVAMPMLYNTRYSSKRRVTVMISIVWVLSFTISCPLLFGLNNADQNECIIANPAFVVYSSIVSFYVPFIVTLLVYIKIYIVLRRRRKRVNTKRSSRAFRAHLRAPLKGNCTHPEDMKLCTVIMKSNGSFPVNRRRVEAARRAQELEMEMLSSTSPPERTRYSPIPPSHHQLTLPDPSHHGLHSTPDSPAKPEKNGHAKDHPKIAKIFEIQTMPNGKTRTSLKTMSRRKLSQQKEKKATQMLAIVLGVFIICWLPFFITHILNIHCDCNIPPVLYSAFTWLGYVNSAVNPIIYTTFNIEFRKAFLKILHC
Chain of 5-hydroxytryptamine receptor 2A (Homo sapiens) (P28223 whole entry, looked up): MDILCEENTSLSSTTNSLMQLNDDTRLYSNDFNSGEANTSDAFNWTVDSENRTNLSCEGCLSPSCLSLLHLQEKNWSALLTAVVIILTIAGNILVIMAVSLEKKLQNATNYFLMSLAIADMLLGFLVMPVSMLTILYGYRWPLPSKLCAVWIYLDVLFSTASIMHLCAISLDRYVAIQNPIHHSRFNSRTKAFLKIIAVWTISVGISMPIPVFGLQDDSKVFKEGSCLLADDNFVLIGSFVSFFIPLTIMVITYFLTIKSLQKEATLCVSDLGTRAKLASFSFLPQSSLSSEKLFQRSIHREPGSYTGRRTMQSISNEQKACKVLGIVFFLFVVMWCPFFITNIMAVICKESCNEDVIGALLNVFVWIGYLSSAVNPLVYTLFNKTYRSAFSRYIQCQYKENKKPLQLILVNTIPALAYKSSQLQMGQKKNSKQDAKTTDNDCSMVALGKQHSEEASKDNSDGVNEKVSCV
Chain of KiSS-1 receptor (Homo sapiens) (Q969F8 whole entry, looked up): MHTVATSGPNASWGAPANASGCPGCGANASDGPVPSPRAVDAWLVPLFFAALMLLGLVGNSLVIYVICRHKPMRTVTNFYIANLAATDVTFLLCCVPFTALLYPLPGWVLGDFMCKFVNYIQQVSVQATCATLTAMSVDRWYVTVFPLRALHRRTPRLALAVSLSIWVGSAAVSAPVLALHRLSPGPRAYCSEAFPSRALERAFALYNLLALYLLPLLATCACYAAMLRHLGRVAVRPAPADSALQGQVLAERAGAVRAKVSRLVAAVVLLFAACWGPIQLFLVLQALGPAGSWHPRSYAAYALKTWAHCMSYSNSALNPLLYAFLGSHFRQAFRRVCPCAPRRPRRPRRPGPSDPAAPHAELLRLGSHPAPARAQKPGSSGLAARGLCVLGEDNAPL

For `CCOC(=O)OCC`, the Potency entry in test [1], in test [2], in test [3], in [4], in [5] and in test [6] was “inactive” each time. For the same compound, the Potency result in test [7], in [8], in [9], in [10], in test [11] and in test [12] was “inactive” throughout. Besides, the Potency entry in test [13], in [14] and in test [15] was “inactive” each time.
As for `COc1cc2c(cc1OC)[C@@H]1CC(=O)[C@@H](CC(C)C)CN1CC2`, the Potency result in test [1], in test [2], in [3], in test [4], in test [5] and in [6] was “inactive” in each case. For the same compound, the Potency result in [7], in test [8], in [9], in test [10], in test [11] and in test [12] was “inactive” each time. Moreover, the Potency entry in [13], in [15] and in [16] was “inactive” throughout.
On to `CCOc1ccccc1OCCN[C@H](C)Cc1ccc(OC)c(S(N)(=O)=O)c1`, for which the Potency result in [1], in test [2], in test [3], in [4], in test [5] and in [6] was “inactive” each time. Also, the Potency entry in test [7], in test [8], in test [9], in [10], in test [11] and in [12] was “inactive” in each case. Also, the Potency entry in test [14] is “inactive”. The Potency is 8.41 µM (active) in test [17] and 1.19 µM (active) in [16].
In the case of `CC(C)C(C)C`, the Potency entry in [1], in test [2], in [3], in test [4], in test [5] and in test [6] was “inactive” each time. Further, the Potency entry in test [7], in [8], in test [9], in test [10], in [11] and in test [12] was “inactive” in each case. Further, the Potency result in [14], in test [17], in test [18], in [15] and in test [16] was “inactive” each time.
As for `Cc1c(C)c2c(c(C)c1OC(=O)c1cccnc1)CC[C@@](C)(CCC[C@H](C)CCC[C@H](C)CCCC(C)C)O2`, the Potency entry in test [1], in test [2], in test [3], in test [4], in test [5] and in test [6] was “inactive” in each case. In addition, the Potency result in [7], in test [8], in test [9], in [10], in test [11] and in test [12] was “inactive” throughout. Also, the Potency result in [14], in test [17], in test [15] and in test [16] was “inactive” in each case.
As to `CCCOC(OCCC)OCCC`, the Potency result in test [1], in [2], in test [3], in [4], in [5] and in test [6] was “inactive” in each case. Further, the Potency result in test [7], in [8], in test [9], in test [10], in test [11] and in [12] was “inactive” each time. Also, the Potency result in test [13], in test [17], in test [18], in test [15] and in test [16] was “inactive” each time.
Take `CN(C)CCCO[C@@H]1[C@H]2OC(C)(C)O[C@H]2O[C@@H]1C(O)CO` (stereo not given in full): the Potency result in test [1], in [2], in test [3], in test [4], in [5] and in test [6] was “inactive” throughout. Besides, the Potency entry in test [7], in test [8], in test [9], in test [10], in test [11] and in test [12] was “inactive” throughout. In addition, the Potency result in test [13], in test [17], in [18], in test [15] and in test [16] was “inactive” throughout.
In the case of `COc1ccc(OC)c(Cl)c1`, the Potency result in test [1], in test [2], in test [3], in test [4], in test [5] and in test [6] was “inactive” in each case. Besides, the Potency result in [7], in test [8], in test [9], in test [10], in test [11] and in [12] was “inactive” in each case. Further, the Potency result in test [14], in test [17], in test [18], in [15] and in [16] was “inactive” in each case.
On to `COC(=O)c1ccc(C(=O)OC)c(C(=O)OC)c1`, for which the Potency entry in [1], in test [2], in test [3], in [4], in [5] and in test [6] was “inactive” each time. Besides, the Potency entry in test [7], in test [8], in [9], in test [10], in test [11] and in test [12] was “inactive” each time. The Potency result in test [13], in test [18] and in test [15] was “inactive” in each case.
Take `Cc1cc(C(=C2C=CC(=Nc3ccc(S(=O)(=O)O)cc3S(=O)(=O)O)C=C2)c2ccc(Nc3ccc(S(=O)(=O)O)cc3)cc2)ccc1N`: the Potency entry in test [1], in [2], in [3], in test [4], in test [5] and in [6] was “inactive” each time. The Potency result in test [7], in test [8], in test [9], in [10], in test [11] and in test [12] was “inactive” each time. The Potency result in test [13], in test [14], in test [18], in test [15] and in [16] was “inactive” throughout.
Turning to `CN(C(=O)CN(CCO)CC(=O)N(C)C(C)(C)Cc1ccccc1)C(C)(C)Cc1ccccc1`, the Potency entry in test [1], in [2], in test [3], in test [4], in test [5] and in test [6] was “inactive” in each case. For the same compound, the Potency result in test [7], in test [8], in test [9], in test [10], in [11] and in [12] was “inactive” each time. Further, the Potency result in test [14], in test [17], in test [15] and in test [16] was “inactive” each time.
Regarding `CCOC(=O)NCCOc1ccc(Oc2ccccc2)cc1`, the Potency result in test [1], in test [2], in test [3], in test [4], in test [5] and in [6] was “inactive” throughout. In addition, the Potency result in [7], in [8], in test [9], in test [10], in test [12] and in test [13] was “inactive” in each case. Besides, the Potency result in [18], in test [15] and in test [16] was “inactive” each time. Besides, the Potency in test [11] was 29.8 µM (active).
Turning to `CCCCCCCCCCCCSCCOCCO`, the Potency entry in [1], in test [2], in [3], in [4], in test [5] and in test [6] was “inactive” throughout. In addition, the Potency result in test [7], in test [8], in [9], in test [10], in test [11] and in test [13] was “inactive” in each case. Moreover, the Potency entry in test [17], in test [18] and in test [16] was “inactive” each time. In addition, the Potency in test [12] is 0.0379 µM (active).
For the compound `CC(=O)NNC(C)=O`, the Potency result in test [1], in test [2], in test [3], in test [4], in test [5] and in test [6] was “inactive” in each case. For the same compound, the Potency entry in [7], in [8], in [9], in [10], in test [11] and in test [12] was “inactive” in each case. In addition, the Potency entry in test [14], in test [17], in test [15] and in [16] was “inactive” each time.
